Measurements taken from PubChem BioAssay AID1508609 (The Scripps Research Institute Molecular Screening Center, 2020).
Among all 6,700 compounds or so, fewer than 10 were called active.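 The calls were made as follows: active = mean percent activation across replicates above the confirmation screen cutoff of 4.91%; inactive = the rest.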 Only a sample is shown.

What follows are compounds tested against G-protein coupled receptor 151 (Homo sapiens) (UniProt Q8TDV0) (assay: GPR151 activators, triplicate retest, confirmation, cell-based, PathHunter beta-arrestin, luminescence (AID 1508609)). Details: GPR151 PathHunter beta-arrestin cells, 90 min, at 11.2 µM, hits give high values, % of EA-reagent control over plate median.
Sequence of G-protein coupled receptor 151 (Homo sapiens) (Q8TDV0 whole entry, looked up): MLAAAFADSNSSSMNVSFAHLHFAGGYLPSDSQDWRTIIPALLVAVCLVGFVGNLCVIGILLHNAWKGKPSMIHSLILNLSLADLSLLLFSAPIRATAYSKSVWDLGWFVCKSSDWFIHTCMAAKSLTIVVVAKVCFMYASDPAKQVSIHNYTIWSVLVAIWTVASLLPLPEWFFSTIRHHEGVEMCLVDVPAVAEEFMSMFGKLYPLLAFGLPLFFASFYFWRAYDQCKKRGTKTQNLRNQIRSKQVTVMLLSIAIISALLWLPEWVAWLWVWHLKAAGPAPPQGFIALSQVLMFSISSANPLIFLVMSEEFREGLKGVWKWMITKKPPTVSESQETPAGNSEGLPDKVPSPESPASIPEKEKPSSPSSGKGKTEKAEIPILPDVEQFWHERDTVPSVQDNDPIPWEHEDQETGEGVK

activation, inactive:
CC(=O)NC(CC(=O)O)c1ccc(F)cc1 (stereo unspecified) 0.27%, CC(=O)c1c(C)[nH]c(C(=O)N2CCN(c3ccc(Cl)cc3)CC2)c1C -0.42%, CC(=O)Oc1cccc(N2C(=O)C3C4c5ccccc5C(C)(c5ccccc54)C3C2=O)c1 (stereo unspecified) -0.54%, O=C(CC1C(=O)NCCN1Cc1ccc2ccccc2c1)NCCCn1cccn1 (stereo unspecified) 0.42%, CC(=O)Oc1cc2c(C(=O)NCCN3CCOCC3)c(C)oc2c2ccccc12 -0.37%, CCOc1ccc(NC(=O)COc2cccc(C)c2C)cc1 0.66%, Cc1cc2c(cc1S(=O)(=O)CCC(=O)Nc1ccccc1Cl)OCC(=O)N2 0.39%, O=C(CC12CC3CC(CC(C3)C1)C2)Nc1ccc2oc(=O)ccc2c1 -0.22%, CCOc1cc(C2C3=C(CCCC3=O)NC3=C2C(=O)CCC3)cc(Br)c1OCC 0.37%, COc1ccc([N+](=O)[O-])cc1NC(=O)C1CC(Cl)=CCC1C(=O)O (stereo unspecified) 0.92%, Brc1cnc(NC2CCCCC2)nc1 1.03%, COc1cc(-c2coc3cc(O[C@@H]4O[C@H](CO)[C@@H](O)[C@H](O)[C@H]4O)c(OC)c(O)c3c2=O)cc(O)c1OC -0.2%, COc1ccc(OC)c(S(=O)(=O)Oc2ccc(Cl)c3cccnc23)c1 0.21%, O=C(NCCO)c1cnc(NC2CCN(Cc3ccccc3)CC2)s1 0.92%, COc1ccc(C=O)cc1OCc1ccc(F)cc1 -0.07%, C=C(C)CSc1nc2sc3c(c2c(=O)n1-c1ccc(OC)cc1)CC(C)(C)OC3 0.13%, COC(=O)C1=CN(Cc2ccc(Cl)cc2)C=C(C(=O)OC)C1c1cc(OC)c(O)c(OC)c1 0.02%, Nc1nc(NC(=O)/C=C/c2ccc(F)cc2)nn1-c1ccccc1 0.79%, COCCNc1nc2nonc2nc1N(C)Cc1ccncc1C 1.1%, CC(C)N1CCc2c(sc(NC(=O)Cc3ccccc3)c2C#N)C1 0.16%, CC(C)c1ccc(CN[C@H]2C[C@H]3C(=O)N[C@@H](COCc4ccccc4)C(=O)N3C2)cc1 0.67%, CC(C)n1c(Nc2ccc3ncccc3c2)nc2c(NC3CC3)ncnc21 -0.12%, Cc1ccc(/C=C2/C(=O)NC(=O)N(c3ccccc3)C2=O)cc1[N+](=O)[O-] 0%, CN(C)c1cccc(Nc2cc(C(=O)Nc3ccc(N4CCOCC4)cc3)ccn2)c1 -1.31%, O=C(Nc1ccc(N2CCCC2=O)cc1)c1cncc(Br)c1 0.8%, COc1cc(Nc2ccnc(Nc3ccc(N4CCOCC4)cc3)n2)cc(OC)c1OC 3.41%, COc1ccc(COC(=O)NNC(=O)c2cccc(Cl)c2)cc1 -0.17%, CCOC(=O)C(C(=O)c1ccccc1)C1(O)C(=O)c2ccccc2C1=O (stereo unspecified) -0.37%, CCC(CC)C(=O)N1CCN(Cc2nc3sc(C)c(C)c3c(=O)[nH]2)CC1 0.36%, CCC(=O)Nc1cc(C(=O)O)ccc1C 0.34%, CCOC(=O)c1[nH]c2ccc(OC)cc2c1NC(=O)CN(C)C 0.64%, COc1ccc(C2=NN(C(=O)c3cc(OC)c(OC)c(OC)c3)C(c3ccc(Cl)cc3)C2)cc1OC (stereo unspecified) 0.2%, Cc1ccc(N2C(=O)CC(NCCN3CCOCC3)C2=O)cc1 (stereo unspecified) 0.27%, c1cncc(Nc2nc(NC3CC3)c3ncn(C4CCCCC4)c3n2)c1 -0.06%, CCCCOC(=O)C1=C(C)NC2=C(C(=O)CCC2)C1c1cccc([N+](=O)[O-])c1 (stereo unspecified) -0.99%, CC(=O)Nc1ccc(NC(=O)c2ccc3nc(Br)sc3c2)cc1 -0.12%, O=C(COc1ccc([N+](=O)[O-])cc1)Nc1ccc2oc(-c3cccc(F)c3)nc2c1 0.23%, COCC(=O)Nc1c(I)c(C(=O)NCC(O)CO)c(I)c(C(=O)N(C)CC(O)CO)c1I (stereo unspecified) -0.27%, CCN(CC)C(=O)C1CCCN(c2ncc(C)c(NCc3cccc(C(F)(F)F)c3)n2)C1 (stereo unspecified) 1.13%, COc1ccc2nc(/C(C#N)=C\c3cc4c(cc3OC)OCO4)[nH]c2c1 0.91%, Cc1cc(Nc2ccc(F)cc2)n2cnnc2n1 1.15%, CN(Cc1ccccc1)C(=O)c1nc2ccc(-c3cn[nH]c3)cc2s1 0.57%, O=C(/C=C/c1ccccc1)c1ccccc1O -0.11%, COC(=O)Cn1ncc2c3ccccc3n(Cc3cccc(Cl)c3)c2c1=O 0.15%, COc1ccc(CCNC(=S)NCc2cc(C)n(C)n2)cc1OC -0.26%, O=C1/C(=C\c2ccccc2)C(N2CCOCC2)=NN1c1ccc([N+](=O)[O-])cc1 0.23%, CC12CCC(C(=O)NC3CCCCC3)(OC1=O)C2(C)C (stereo unspecified) 0.51%, CN(Cc1nc(-c2ccc3c(c2)OCO3)no1)C1CCCc2ccccc21 (stereo unspecified) 0.68%, COc1ccc(-c2noc(-c3ccccc3Cl)n2)cc1 -0.15%, Cc1ccc2c(c1)N(CC(=O)N1CCC(C)CC1)C(=O)c1cccnc1O2 0.11%, CC(/C=N\NC(=O)CSc1nc(C)cc(C)n1)=C\c1ccccc1 -1.7%
